Test results published in the supplement of paper PMC10105736.
A number with no mark means an inactive call.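 The calls were made as follows: active = MAPPIT score above the 99th percentile of random reference set scores in the same batch; inactive = at or below it.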

Key:
Experiment in all cases: MAPPIT interaction score (arbitrary units); higher = stronger binary interaction signal, active = hit call of the paper
ND-ACP = settings: MAPPIT configuration: N-N; pair source set: Lit-BS-16
Nup107 = settings: MAPPIT configuration: N-C; pair source set: screen_4
dgt6 = settings: pair source set: Lit-BM-16
Nacalpha = settings: MAPPIT configuration: N-N; pair source set: DPIM
Nup50 = settings: MAPPIT configuration: N-N; pair source set: DPIM
Nup62 = settings: MAPPIT configuration: N-N; pair source set: Finley_Y2H
PHDP = settings: MAPPIT configuration: N-N; pair source set: Curagen_low_conf
Nup153 = settings: MAPPIT configuration: N-N; pair source set: DPIM
Pen = settings: MAPPIT configuration: N-N; pair source set: Lit-BM-16
Or49b = settings: MAPPIT configuration: N-N; pair source set: DPIM
Su(var)2-10 = settings: MAPPIT configuration: N-N; pair source set: DPIM
Not3 = settings: MAPPIT configuration: N-N; pair source set: Finley_Y2H
Nnk = settings: MAPPIT configuration: N-N; pair source set: Curagen_high_conf
Nedd4 = settings: pair source set: Lit-BM-16
Naa30A = settings: MAPPIT configuration: N-N; pair source set: Curagen_high_conf
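Also: HEK293T cells with Epo stimulation, STAT-responsive firefly luciferase reporter, fold induction versus unstimulated cells divided by the larger fold induction of two negative controls lacking either bait or prey.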

B1: DENR (protein)
chain: MTNEDVGTNSVADRLQLGPREGVTYPIQMKYCGHCTMPIEYCEYYPEYEKCKEWLELHMPDDFERLKIEEEAAAADGTDDDKKRQKRGGKGLLRVKKKEDVPKRICVSRAARGKKKSVTVVTGLSTFDIDLKVAAKFFGTKFACGSSVTGDDEIVIQGDVKDDLFDVIPEKWAEIDEDVIEDLGDQKRT
MAPPIT interaction score (ND-ACP): 1.72

B2: dgt4 (protein)
chain: METPPTPTTTTPPSLTTEGTMDDIQYLLHLEAMRRFQEDSRNVKRQVEEQVRIWLDAKCEYQRDFGRLARLLKCGALQAAVDAHRVSDVNQVDQAAKDIASLRSKLGSDLRPAILDSNDVKQCLEHLNTTHKPRLNLCRQQREFAQNQEALRSLRTAVDGLENGMEMGMIQAMDRLVEDLLPPRETNN
MAPPIT interaction score (Nup107): 1.57 | MAPPIT interaction score (dgt6; MAPPIT configuration: N-C): 1.64 | MAPPIT interaction score (dgt6; MAPPIT configuration: N-N): 4.36 (active)

B3: eIF3j (protein)
chain: MADDWESAADSEVVIRPTAAASVNKWEGEDEDEDIKDSWEDEEEKKDEEKPTKTEAPAKPKPNKALKAKLEQQALLEEEAEAKRLANLSPAEKLAEKLRLQKIQEASDLKHAQEAFGVTSTCGGLDAFNPETKEEFKEFGATLSWKVGQFRESEHFPQFVEDLVRSLCVNLSAADIKKVKMNVEILHSEKLKLEKANAKKPAGKGKGKVTLRTENDDIDGYQKYGNDFTEDYDDFM
MAPPIT interaction score (Nacalpha): 0.261

B4: Nubp2 (protein)
chain: MLDKVKNVIVVLSGKGGVGKSTVSTQLSLALRKNGFKVGLLDIDLCGPSVPYLLGLEGRDIFQCDDGWVPVYTDESQTLAVMSIGFLLKNREDPVIWRGPKKTMMIRQFLTDVRWDELDYLIIDTPPGTSDEHITVMECLKEVGCHGAIIVTTPQEVALDDVRKEITFCKKTGINILGIVENMSGFVCPHCTSCTNIFSSNGGVSLATYAQVPHLGTLPIDPRVGILAGTTTSVLDELPDSTTAEVLTHIVEKLKTMLVS
MAPPIT interaction score (Nup50): -0.182

B5: Nup54 (protein)
chain: MSFFGSNTSLGATSTPAKTTGGLFGSPFGGTAATSQPAPAFGAQATSTPAFGAQPATSAFGAGSAFGATAAAPAFGAATGTSAFGGSAFGSTPAFGAATTTTAGTGLGGGGFGGFGAAPATSQAGLFGAPATSAAPPAFSGFGQQAAASTAPASGFSGFGTTTTSAPAFGGFGTSQSTGFGGGAFGSTFGKPANTTVTPGFGGFGGTSFMLGQPQQQPAPISADEAFAQSILNVSIFGDERDKIVAKWNYLQATWGTGKMFYSQSAAPVDITPENVMCRFKAIGYSRMPGKDNKLGLVALNFCRELSAVKPHQQQVIQTLHSLFGSKPNMLVHIDSIKELENKKCQIVIYVEEKLQHAPNESKRILATELSNYLNQATLKPQLNNLGVVEALALVLPDEDQLREYLENPPRGVDPRMWRQANSDNPDPTLYIPVPMVGFNDLKWRVKCQEQETDTHALYIKKVESELTELKKRHATATAKILEHKRKLAELSHRILRIIVKQECTRKVGTSLTPEEEALRTKLQNMLAVVSAPTQFKGRLSELLSQMRMQRNQFAANGGAEYALDKEAEDEMKTFLTMQQRAMEVLSDTVNKDLRALDVIIKGLPELRQS
MAPPIT interaction score (Nup62): 5.79 (active) | MAPPIT interaction score (PHDP): -0.274

B6: Nup50 (protein)
chain: MAGKRQATSNLNHENWDLEEEPEERGTFRTATEEELKTRVIKKARRKIAGGSSAAEEDGAEEKTAEPKSVFSGFSGFGKPAASPAAGSPFSFLANVTAPATTSSSEPKKSAFSFGFSSSSSSADRPVSTSICGTASTSSTAPSPLPAKESTSTVDGAKPTTSIFGNISAAKKESSEAKTSSSSTSLTSTMETSEYRESVADLNRSVIKFLQDQMGKSPYCILTPVFKNYDEHLKDLQDEESARTNSTKSKTAQARSQEPVAKVSRASSPPKAATTFTFGKPSAPIGASVSPLAKKPNCTITSGGTTTTTATPLVSFGSTASFTAPVPSSSSIFSLTAKPTGEAKSDDTPKSSIFSFGAKDTTTKKDEPNFSAPKTNGFSFGLKSNNDDKPSTSLFAGFGKAPGGAGDGAKGFSFTNSATPFSLGNIHPPAAAAAPAEEEKEEDTPPKVEFKQVVEDDAIYSKRCKVFIKKDKDFGDRGVGTLYLKPVKDSEKIQLLVRADTNLGNILVNLILSKGIPCQRMGKNNVLMVCVPTPEDSKATSLLLRVKTGDEADDLLEKIKEHIK
MAPPIT interaction score (Nup153): 0.802 | MAPPIT interaction score (Pen): 3.66 (active)

B7: Atx2 (protein)
chain: MNNNSKRKTRPTGGGASGGISRYNSNDNSLRPTNNKAGAGGGNGGAAVRPSAQGVYNNTFFMHSATALVGSVVEVRLRSGNIYEGVFRTFSGNFDIALELPACIKSKNLPEEGKVPKHIIFPADTVVTIVAKDFDSQYATAGAFQTDGAISDKCNGARPDEKELEPWDSGANGDIDIELDSAANGWDPNEMFRKNENTFGVTSTFDDSLASYTVPLDKGDSLEFKEAEAKAEKLAAEIENNPTCRDRLDLENGDEEALFAAVERPSTEQDQRGDRGDRERNDRDREREERDRDRDRDRGNKPRGAGDFQLRETMSSDRYITKQTRSITGPQLSHVGMSSQGSGRDRDTRGDGSMMMQSGGGSGQGGSTQSTAALMLAGGLKGVGPAPSANASADSSSKYSGGSMVKRKTVPQGGKVMRNNVPTGGSNVSVSQGGNGNSVGQNKGGYQPSMGMPSQYSYQGNSQIMHGSSQYRNQSHMGGANKLNGDSNANTNKPLPQRQMRQYQGSQSNSSLNYGGEPQSLGKPVHGSHGGHPGQNSNSPPLQTAGPQQQQQQQQQQQQQQQQQQPPQQQQHQNIQPQGQNTQPARQVRTRDNQMQELRQFGQDFQLAPSNTSPPQQQQQQQQQQQQHQVQQQQQRALQQSASPPQQQQQQQQQQQHVVLHQVPQTHLHQAALSQPHYVPQQQPQQAPLPQQQHVPHHMQQKAQQQQLVETQHQHVQKQHQSQPQVQQPPPQLLQDPSQQPLPIYHTMPPPQTSPVVVTSPVLLEQPPPQPMPVVQQQQTQQLATPKPEVSPAPPSSNTTTPTGIASTPTAGVIASAGSEKTTPAAPTPTSNSATVPTGTAATAGGATGTTPVVKKHVLNPSAKPFTPRGPSTPNPSRPHTPQTPVPMTNIYTTTGGHVPPAANQPIYVMQPQHPFPPQTHPQAGQPPRLRRSNYPPMAASQMHVSASAATGQPLITAGPIPQFIQYGHAPHQQQFQSHTYAPMQMRVYPDQPQQLQFMTQTPQSTTPSPGQPHQQFHPPPQPSPAGGGPQPAFTPPTQAATYQLMCVHPQSLLANHYFPPPTPQHPQQNQQQYQIVMQQHQPQ
MAPPIT interaction score (Or49b): -0.465 | MAPPIT interaction score (Su(var)2-10): 0.0668

B8: Rga (protein)
chain: MANLNFQQPPRSIANAALAGRTTGGFGGSSLAGHVTPTSGMFQTDFANSYPGTANYGQAPQQQQQQQQQPQLSPNRNAQLSVGGPAISSGNRNANLFGQRQFVERRAMQGLGSGPMSNMGNFMQTGRGGYGTGGGGGGPLNNFHVFGGGGGSDTSTPALLDPTEFPSLTNARGQNDQTLPQSNPLQPPGSKPYGNFFTSFGMVKQPTSEQSEFTMSNEDFPALPGTQNSDGTTNAVGSVAGTGGSGGASTENHLDGTEKPMNSIVVSGSASGSSGSNVGVVGGNGLGAVGSGIGGLAVGGGGGAGSSGGGGVGGNAASGVVGGSHVGLVGSNSGIGGVNSVPNSNAMMGVGGGLGSGSGSSGSGAGGEHLNDNSSNDKLVKSGVQTSPDGKVTNIPATMVNNQFGMVGLLTFIRAAETDPNLVTLSLGTDLTGLGLNLNSQESLHTTFAGPFVAQPCRAQDVEFNVPPEYLINFAIRDKLTAPVLKKLQEDLLFFLFYTNIGDMMQLMAAAELHSREWRYHVEEKIWITRIPGIDQYEKNGTKERGTFYYFDAQSWKRLSKVFQIDPEKLDKCPNISAFMNGQSV
MAPPIT interaction score (Not3): 0.172

B9: mei-S332 (protein)
chain: MGSKVEQQYKLLNAELMDQVQKQRLEIGEYRKRVISLEREIMDIREEHVLQNHRQRMENISIVRSLMLSLNVDSDSLAVRQEPAPAAQINRPSGPRRSSREICKDMRRTCALARTTRPISPRRSSSVTSTVSSTSRRSSAEVQSEVVTTRIPEDRRANKPTPPPRRPAELVFDEDDSDDDFDEAVSPVEETQTEQNEENNRLFSIIEENGSEGESTDSSSSCEAIYCDTTFESSPPNAQVTVTPSGRALREVDTNIPVAVSLSRGKETGKGSWLAISVAVEDSPQEPSIQCPRLAVTRPSQSSGIFPDVNGLTPRRSLFNGIGKMAGSTSTPKSFLVEEMPSIRTRSRTAANKKSENTDMSSSFCNNSARPSRSCRPTSLVEPSLKNKLRNGSKGKAKAKK
MAPPIT interaction score (Nnk): -0.26

B10: comm (protein)
chain: MISTTDYPTVETTTTAEELYAEYISAPASSMSPAAIAEHLQQNQITFEIPSAHDLRHIDALNSFNALLQRIGNAAVSYDPAPPSGWSPDGSISTEQLSKSVVLDLADLRDRSEESGESSWWSQIFGDADMHVIINYLWIGVVSSLVILSLVFILFSCYFYRKFRTWKKCNKDIRAQIHAASDSYSSHLVGCDASRLLLHQQMQHPHHRSSEAGFYQIESPPCYTIATGLPSYDEALHHQPRHFAYGMKFVYPSLAAVHHHHHCISNWEKQEPLNKLQKCKLSAAAAVEEDKADSSSSTSASASPSSSESSNLATATPAICINMPSGRQDEEVDNSDSDSAIAVAVAVAQSLQPAAPADDDCASLVVVVAA
MAPPIT interaction score (Nedd4; MAPPIT configuration: N-C): 1.86 | MAPPIT interaction score (Nedd4; MAPPIT configuration: N-N): -0.264

B11: Naa35 (protein)
chain: MYPSTLPAEADPSTMNGSSVAEPPDFQAATAAAAAAARASSLEQDEWSVGECGFLDPDVQRTMRSGSAAEDITQYPMHGWVDVTKEFHDACAELQPGELAQDMLFGLFEAMSAIEIMDPKMDVGMGFDKQDLPPPSFEAAIATGAIKLDDLTPSELIGIYDALFSCLVSWLEGNSMDQVLFTCLYLHAPAQIKDKALRVFCTAVRNLIVVIKKIIAVAAVNEEEDFQLYGNSALLAAEKAQPATVYSSLKDVEDELIRKCKKLTSTEDWMAVVHRLRFMRHLFQVIYHVEQMASNDTVDDKVDIYKILLVASEMLPGIRNTLDRGTQPEKGSDAPNPMGFSPRIHDRSQPPAFPRSIKIRDRPSSYQFLEEMISRFKYACKVTKYKDYYSALNFFIEYSKKSGQCILSRSVLQTLFSANMRMAHGKLPMKQFLRHSVQVFNSPPVLNAKHPVAADPKVQQHLENFFRYCINMNTFTQFIRICGFNRARQRDKLARLIENFDTIQVDAARLDSMMNQLANERAMEGNEPMATALKHSTHFSTWVLYNCFRAMLIFLMSGFELELYAVHEFLYIYWYPYEFLIGFLVSALTRTENILLAQEEYAEHQSKTQSGGSGAAKNRKAAKPKKNKKTQRPYRAEIVFYHALLSLCGGMYKAMGALTKDGRVRLPLSKFDNEEIRYNRRFLPFATLTSPPPVSYAEFKNVREHMMRHSVEDLYTYAAKHFDQARNVLESIQNPDQEMLDLLQIARTNFVVMNVLARGHQKEVKRQPEFDFSKHSYFPIIKLK
MAPPIT interaction score (Naa30A): 3.72 (active)
